Source: PubChem BioAssay (NCI)
The panel holds about 83,000 compounds, 20% with a hit somewhere; the sample as a whole holds those more often.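 For each line, cells grew in 96-well plates with the test compound present at a single concentration for 48 hours.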 Unmarked numbers belong to inactive results. Calls of active or inactive are those of the source. The calls were made as follows: active = growth percent below 10; inactive = the rest.

Tested on: MDA-MB-468 breast
Assay: NCI-60 one-dose screen, 48 h (100 = growth as untreated, 0 = no growth, -100 = all killed)
Conditions: 10 µM unless noted

Row | Structure (SMILES) | growth
1 | CCNC(=S)n1nc(SC)c(C(=O)OCC)c1N | 114%
2 | CN(C)CCN1C(=O)c2cccc3c(-c4ccc5ncn(C6CCCCC6)c5c4)ccc(c23)C1=O | 4.33% (active)
3 | CCCCOC(=O)c1ccc(NC(=O)C(C)N2CCOCC2)cc1 (configuration not stated) | 97%
4 | COc1ccc(-c2nc3sc(-c4ccc(Cl)cc4)cn3n2)cc1 | 33.4%
5 | C=CC(=O)N[C@H](Cc1ccc(-c2cc(Cl)cc(Cl)c2)cc1)[C@H](O)[C@@H](O)C(=O)O | 85.5%
6 | COc1cc2cc(Oc3ccc(NC(=O)c4cccc(C(F)(F)F)c4)cc3)c(C)nc2cc1OCCN(C)C | 81.5%
7 | S=C(Nc1ccc(-c2nc(N3CCOCC3)c3cccn3n2)cc1)Nc1cccnc1 | 34.8%
8 | Cc1nc2scc(-c3ccc(Cl)cc3)n2c(=O)c1CCN1CCOCC1 | 112%
9 | O=C1/C(=C/c2ccc(F)cc2)CN(C(=O)CCN2CCC(=NO)CC2)C/C1=C\c1ccc(F)cc1 | -41.6% (active)
10 | Cc1ccc(OCc2occc2C(=O)N2CCOCC2)cc1 | 103%
11 | Cc1cnc(/C=N\NC(N)=S)c2cccc(N)c12 | -27.7% (active)
12 | O=C(Oc1ccccc1[N+](=O)[O-])C1CCCN1C(=O)OCc1ccccc1 (configuration not stated) | 97.3%
13 | COc1ccc(-c2cc(-c3ccccc3)nc(NCCNc3ccnc4cc(Cl)ccc34)n2)cc1 | -73.7% (active)
14 | C=C1C(=O)O[C@H]2[C@H]1CC/C(COC(=O)/C=C/C(=O)OC/C1=C/CC[C@@]3(C)O[C@H]3[C@H]3OC(=O)C(=C)[C@@H]3CC1)=C\CC[C@@]1(C)O[C@@H]21 | -5.97% (active)
15 | CCCCCCCCCCCCCCCCCCOc1cccc(CCOP(=O)(O)OCC[N+](C)(C)C)c1 | 94.2%
16 | CC(C)n1c(/C=C/[C@@H](O)C[C@@H](O)CC(=O)O)c(-c2ccc(F)cc2)c2ccccc21 | 81.7%
17 | CC(=O)O[C@H]1[C@H](CC#CC#CC[C@@H]2C[C@]3(C)[C@H]4CC=C5[C@H]6[C@@H](C)[C@H](C)CC[C@]6(C(=O)NCCCCCCCCN)CC[C@@]5(C)[C@]4(C)CC[C@H]3C(C)(C)[C@H]2OC(C)=O)C[C@]2(C)[C@H]3CC=C4[C@H]5[C@@H](C)[C@H](C)CC[C@]5(C(=O)NCCCCCCCCN)CC[C@@]4(C)[C@]3(C)CC[C@H]2C1(C)C | 73.5%
18 | CNc1nc2ncn(C)c2c(=O)[nH]1 | 101%
19 | CCCCN(CCC)CCCCCCCCCCN1CCCc2ccccc21 | 65.6%

Row | Structure (SMILES) | growth
20 | O=C(Nc1ccccc1[N+](=O)[O-])c1ccc(Cl)c(Cl)c1 | 65.7%
21 | CCC(O)c1ccc(Br)cc1NC(=O)c1cccc(Cl)c1 (configuration not stated) | 4.57% (active)
22 | COc1ccc(C2=C(c3cc(OC)c(OC)c(OC)c3)C(=O)CC2)cc1 | 4.52% (active)
23 | O=C(O)c1cn(C2CC2)c2cc(N3CCN(C(=O)N(c4ccccc4)c4nc(-c5ccccc5)cs4)CC3)c(F)cc2c1=O | -0.856% (active)
24 | Oc1ccc(Nc2ccc3ccccc3c2)cc1 | 30.5%
25 | CC(=O)c1c(Nc2cccc(F)c2)[nH]c2c(Cl)cc(Cl)c(Cl)c2c1=O | -10.2% (active)
26 | COc1ccc(/C=N/OCC(O)CN2CCC(O)CC2)cc1OC1CCCC1 (configuration not stated) | 117%
27 | COc1ccc(CCNC(=S)NN)cc1OC | 128%
28 | CN(C)CCC=C1c2ccccc2C(C)(C)c2ccccc21 | 56.6%
29 | CN(C)C=Nc1cc(Cl)ccc1Cl | 102%
30 | COc1ccc(NC(=O)Cn2c(=O)sc3c(-c4ccc(Cl)cc4)cc(-c4ccc(Cl)cc4)nc32)cc1 | 114%
31 | CC(=O)CSC(C)=O | 99.1%
32 | O=C1Nc2ccc(C(=O)O)cc2/C1=N/c1nnc(Sc2ccccc2)s1 | 105%
33 | O=C(Nc1cccc(Cl)c1)Nc1ncc(CCNc2ncnc3ccsc23)s1 | 6.87% (active)
34 | COc1ccccc1NC(=O)C1=C(C)NC(C)=C(C(=O)Nc2ccccc2OC)C1c1cccc([N+](=O)[O-])c1 | 74.3%
35 | O=S(=O)(NCCCNc1cc(-c2c(-c3cccc(O)c3)nc3sccn23)ccn1)c1cccc2ccccc12 | 38.3%
36 | COc1cc(-c2nc(Nc3nc4ccccc4[nH]3)nc(N)c2C#N)cc(OC)c1OC | 48.5%
37 | CC(c1ccccc1)N1C(=O)/C(=C/c2csc(C#N)n2)SC1=S (configuration not stated) | 63.5%
